# Sampled rows, rich in hits. Any-hit rate of the full collection: about 8.3%.
# Giardia FBPA inh-1 – qHTS Assay for Inhibitors of Fructose-1,6-bisphosphate Aldolase from Giardia Lamblia; A8B2U2; purified Giardia FBPA; Potency, µM (series often up to 59.6 µM), for inactives: at the top dose activity, negative = inhibition, actives largely listed as inhibitors; hit rate 0.71% among 290,000; AID 2451, 2010; also: potency is read from the fitted curve at half-maximal effect; nearly all actives have a fitted effect of over 55% in size
# Target sequence (A8B2U2 whole entry, looked up): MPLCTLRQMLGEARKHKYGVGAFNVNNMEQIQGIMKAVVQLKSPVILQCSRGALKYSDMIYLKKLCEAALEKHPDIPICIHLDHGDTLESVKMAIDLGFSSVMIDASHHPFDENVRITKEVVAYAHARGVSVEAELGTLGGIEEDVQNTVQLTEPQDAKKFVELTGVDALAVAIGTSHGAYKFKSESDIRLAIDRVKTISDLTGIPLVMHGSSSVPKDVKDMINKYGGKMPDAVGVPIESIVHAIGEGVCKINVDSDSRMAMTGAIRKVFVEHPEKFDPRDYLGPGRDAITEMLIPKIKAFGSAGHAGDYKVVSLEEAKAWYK
#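 40 nM FBPA preincubated 10 min at RT with compound (up to 57.5 uM final), then substrate plus GAPDH/TPI/NAD/arsenate coupling and diaphorase/resazurin added. Fluorescence read after 20 min at RT, 525/598 nm.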
# Marburg entry inh – qHTS for inhibitors of binding or entry into cells for Marburg Virus. Marburg virus pseudotyped entry inhibition, cell reporter. Potency, µM (top dose mostly 37.8 µM), inactives show top-dose activity change, negative = inhibition, most hits filed as inhibitors. hit rate 1.8% among 300,000. AID 540276, 2011; calls by dose curve; tested in HEK293 cells; also: potency is read from the fitted curve at half-maximal effect
# HCMV antiviral – qHTS Assay for inhibitors of the human cytomegalovirus (HCMV); hit rate 4.5% among 410,000; activity change, negative = inhibition, % at 57.5 µM; AID 1259415, 2018; HFF cells, HCMV-luciferase reporter, 72 h; stronger effect = lower value; in the data active = activity change below about -60%; inconclusive = no clear call, values can overlap the other calls; inactive = above about -39%
#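 Steps: HFFs plated, 16 h 37C; compounds added; HCMV-luciferase added to MOI 1 PFU/cell; 72 h 37C; OneGlo reagent, 5 min room temperature; luminescence read, normalized to controls.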
# FMDV antiviral – High Throughput Screening for Foot and Mouth Disease Virus Antivirals | FMDV antiviral cell-based qHTS | hit rate 1.2% among 410,000 | AID 1159524, 2015 | Potency, µM (top dose mostly 57.9 µM), for the others: top-dose activity change, negative = inhibition, actives largely listed as inhibitors; calls by dose curve; tested in HEK293T cells; also: read-out not given here; potency is read from the fitted curve at half-maximal effect; nearly all actives have a fitted effect of over 45% in size
# HCV inh – qHTS Assay for Inhibitors of Hepatitis C Virus (HCV); Huh7.5.1 HCVcc-Cre infection, luciferase reporter, 44 h; Potency, µM (series often up to 41.8 µM), without a hit: top-dose activity change, negative = inhibition, actives largely listed as inhibitors; hit rate 3.4% among 340,000; also: potency is read from the fitted curve at half-maximal effect
#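 Luciferase read-out (15 sec integration) after a 15 min room-temperature substrate step quantifies HCVcc-Cre infection. Cells, 1,000 per well, had compound added 4 h post-plating, then virus at ~0.5 moi, and were cultured 44 h.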
# LASV entry inh – qHTS for Inhibitors of binding or entry into cells for Lassa Virus | Lassa virus pseudotype entry inhibition, cell reporter | hit rate 1.2% among 300,000 | Potency, µM (top dose mostly 37.9 µM), inactives show at the highest dose activity change, negative = inhibition, actives largely listed as inhibitors; calls by dose curve; tested in HEK293 cells; also: potency is read from the fitted curve at half-maximal effect; nearly all actives have a fitted effect of over 50% in size
# Giardia growth – qHTS Assay for Inhibitors of Fructose-1,6-bisphosphate Aldolase from Giardia Lamblia: Giardia lamblia growth inhibition; hit rate 5% among 1,500; Giardia lamblia trophozoite growth inhibition; Potency, µM (doses to about 57.5 µM), without a hit: top-dose activity change, negative = inhibition, most hits filed as inhibitors; shares compounds with Giardia FBPA inh-1;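 also: potency is read from the fitted curve at half-maximal effect; trophozoites exposed to compound for 48 h at 37 °C; nearly all actives have a fitted effect of over 70% in size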
# Mammalian tox – qHTS Assay for Inhibitors of Fructose-1,6-bisphosphate Aldolase from Giardia Lamblia: Mammalian cellular toxicity | shares compounds with Giardia FBPA inh-1 | mammalian cell viability counter-screen, qHTS | Potency, µM (titrated, usually from 57.5 µM), for the others: at the top dose viability change, negative = toxicity, most hits filed as inhibitors | hit rate 4% among 1,500;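 also: Chinese hamster ovary cells used as mammalian cytotoxicity surrogate; viability measured as cellular ATP by luminescence; potency is read from the fitted curve at half-maximal effect; compound exposure lasted 48 h before reading; nearly all actives have a fitted effect of over 60% in size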
# Giardia FBPA inh-2 – qHTS Assay for Inhibitors of Fructose-1,6-bisphosphate Aldolase from Giardia Lamblia: Primary screen confirmation. shares compounds with Giardia FBPA inh-1. purified Giardia aldolase enzyme activity, qHTS. Potency, µM (titrated, usually from 57.5 µM), inactives show at the top dose activity change, negative = inhibition, most hits filed as inhibitors. hit rate 5% among 1,500. AID 2787, 2010; also: potency is read from the fitted curve at half-maximal effect; nearly all actives have a fitted effect of over 45% in size
# Rabbit FBPA inh – qHTS Assay for Inhibitors of Fructose-1,6-bisphosphate Aldolase from Giardia Lamblia: Rabbit FBPA Selectivity; shares compounds with Giardia FBPA inh-1; Rabbit muscle FBPA enzyme inhibition, selectivity counter-screen; AID 2794, 2010; Potency, µM (doses to about 57.5 µM), without a hit: at the top dose activity, negative = inhibition, usual class: inhibitors; hit rate 4% among 1,500; also: potency is read from the fitted curve at half-maximal effect; nearly all actives have a fitted effect of over 60% in size
# Target sequence (P00883 whole entry, looked up): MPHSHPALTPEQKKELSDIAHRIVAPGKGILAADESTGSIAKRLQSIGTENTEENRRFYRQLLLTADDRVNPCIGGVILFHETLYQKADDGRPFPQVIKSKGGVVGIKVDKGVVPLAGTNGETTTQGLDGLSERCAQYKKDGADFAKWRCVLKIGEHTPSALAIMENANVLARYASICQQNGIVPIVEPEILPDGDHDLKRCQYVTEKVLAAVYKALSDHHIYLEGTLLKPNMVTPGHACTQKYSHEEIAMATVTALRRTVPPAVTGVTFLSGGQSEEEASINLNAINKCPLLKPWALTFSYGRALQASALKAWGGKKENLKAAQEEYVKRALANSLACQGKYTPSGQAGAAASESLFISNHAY
# GAPDH counter – qHTS Assay for Inhibitors of Fructose-1,6-bisphosphate Aldolase from Giardia Lamblia: Coupling assay counterscreen confirmation | shares compounds with Giardia FBPA inh-1 | GAPDH coupling enzyme counterscreen, biochemical, qHTS | Potency, µM (series often up to 57.5 µM), for the others: top-dose activity change, negative = inhibition, usual class: inhibitors | hit rate 6% among 1,500; also: potency is read from the fitted curve at half-maximal effect; nearly all actives have a fitted effect of over 55% in size
# Starred values were filed as active, the others as inactive; ? = inconclusive; · = no result shown; [ ] = remark or other dose. Unless noted, calls follow the shape of the dose curve; as a rule, active = well fitted curve in the direction sought with a large enough effect; inconclusive = small, poorly fitted or top-dose-only effect, or another doubt; inactive = no such curve, though single readings can be large; an effect the other way counts as inactive or inconclusive. % is scaled to controls: 0 for no effect and ±100 for the full control effect.
SMILES,Giardia FBPA inh-1,Marburg entry inh,HCMV antiviral,FMDV antiviral,HCV inh,LASV entry inh,Giardia growth,Mammalian tox,Giardia FBPA inh-2,Rabbit FBPA inh,GAPDH counter
Cc1cc(C)c2c(NC(=S)NC(=O)c3ccccc3)nn(C)c2n1,18µM*,27%[46.1 µM],22,2%,-13%,23%,-12%[10.4 µM],-12%,10%,5%,10%
CNc1ccc(OC)cc1-n1cnc(-c2ccc([N+](=O)[O-])cc2)c1,6%,?,29,-11%,-6%,-2%[46.1 µM],·,·,·,·,·
OC(CN1CCN(c2ccccc2)CC1)c1c[nH]c2ccccc12 (centres undefined),0%,-1%,-24,-13%,-5%,23%,·,·,·,·,·
O=C(CSc1ccc(F)cc1)N1CCC(c2nc3ccccc3s2)CC1,-1%,?,?,?,?,-11%,·,·,·,·,·
O=C(O)c1ccc(/C=C/c2ccc3cccc(O)c3n2)cc1,18µM*,?,10,-1%,13%,?,27%,-8%,4µM*,?,?
CCOC(=O)Cc1csc(NS(=O)(=O)c2ccc(NC(C)=O)cc2)n1,14µM*,·,18,-7%,8%,·,0%,16%,8%,15%,17%
O=C(Oc1ccc(NC2=C(Cl)C(=O)c3ccccc3C2=O)cc1)c1ccc([N+](=O)[O-])cc1,-27%,1%,·,?,?,·,·,·,·,·,·
COC(=O)C1=C[C@@H](C(=O)OC)C2C3=C(C(=O)[C@]2(CC(C)C)NC(=O)c2ccccc2)[C@H](C)n2c(=O)n(C)c(=O)n2[C@@H]3C1 (some centres undefined),1%,·,·,·,·,·,·,·,·,·,·
Cc1ccc(-n2c(=S)[nH]c3[nH]ncc3c2=O)cc1,16µM*,1%,23,8%,0%,5%,27%,-1%,-3%,3%,-10%
O=C(OC1Cc2c(O)cc(O)cc2OC1c1cc(O)c(O)c(O)c1-c1c(C2Oc3cc(O)cc(O)c3CC2OC(=O)c2cc(O)c(O)c(O)c2)cc(O)c(O)c1O)c1cc(O)c(O)c(O)c1 (centres undefined),?,·,·,-17%,·,·,·,·,·,·,·
CCOC(=O)C(C(=O)OCC)c1cc(Br)c2noc3c2c1C(=O)c1ccccc1-3,0.35µM*,?,-106*,25µM*,?,11µM*,-18%,?,?,?,?
O=C(c1ccccn1)N1N=C2/C(=C/c3ccccc3)CCCC2C1c1ccccc1 (centres undefined),8%,-15%,67,-22%,7%,-29%,·,·,·,·,·
Cn1c(SCC(=O)c2ccccc2)nnc1-c1cnccn1,20µM*,?,61,43%,5%,0%,17%,-4%,8%,2%,6%
COC(=O)[C@](NC(=O)c1ccccc1)(Nc1nc(C)cs1)C(F)(F)F,·,4%,·,·,·,·,·,·,·,·,·
COc1cccc(CNC(=O)CN2C(=O)COc3ccc(S(=O)(=O)Nc4ccccc4)cc32)c1,·,·,7,28%,·,18%[46.1 µM],·,·,·,·,·
COc1ccc(Nc2nc3ccccc3c3nnc(C)n23)cc1Cl,·,10%[46.1 µM],-16,-10%,·,-16%[46.1 µM],·,·,·,·,·
CC(C)(C)c1ccc(OCCCn2ccnc2)cc1,28µM*,16%[46.1 µM],-10,30%,?,-1%[46.1 µM],12%,1%,-3%,-8%,-2%
CCOC(=O)c1[nH]cnc1C(=O)O,18µM*,-7%,56,-11%,12%,1%,21%,5%,5%,1%,4%
C/C(CCC1CC(C)(C)OC1=O)=N\NC(N)=S (centres undefined),18µM*,?,-93*,-2%,12%,22%,43%,-12%,7%,4%,6%
CCOC(=O)Cc1csc(NC(=O)CCCc2ccccc2)n1,35µM*,·,-1,-7%,10%,·,-23%,-2%,-17%,-7%,-12%
CC(=O)N1CCN(CC(O)COc2ccc(Br)cc2)CC1 (centres undefined),28µM*,·,21,-9%,10%,·,?,8%,4%,13%,2%
COc1ccccc1CN1CCN(C(=O)COc2ccc3ccccc3c2)CC1,20µM*,·,4,-12%,-27%,·,11%[10.4 µM],7%,-2%,15%,1%
CCC1(c2ccccc2)NC(=O)N(Cc2ccc(C(=O)OC)cc2)C1=O (centres undefined),4%,1%,17,-13%,23%,7%,·,·,·,·,·
N[C@@H](CSS(=O)(=O)O)C(=O)O,?,·,·,-7%,·,·,-11%[38.3 µM],9%,22µM*,14µM*,22µM*
COc1ccc2c(c1)CCc1cnc(-n3ncc(C(=O)N(C)CCc4ccccn4)c3C)nc1-2,·,·,·,-11%,·,·,·,·,·,·,·
SMILES,Giardia FBPA inh-1,Marburg entry inh,HCMV antiviral,FMDV antiviral,HCV inh,LASV entry inh,Giardia growth,Mammalian tox,Giardia FBPA inh-2,Rabbit FBPA inh,GAPDH counter
CC#CCOC(=O)C1=CCCN(C)C1,7%,·,·,-15%,·,·,·,·,·,·,·
CCN1CCN(c2csc3ccc(C)cc3c2=O)CC1,·,·,2,29%,·,9%[46.1 µM],·,·,·,·,·
Cc1nc(SCC(=O)c2ccc(F)cc2)n[nH]1,28µM*,4%,-22,22%,11%,14%,16%[10.4 µM],14%,6%,-4%,8%
CCn1c(CN2CCCCC2)nc2cc(NC(=O)COc3ccccc3C(C)(C)C)ccc21,·,?,4,0%,·,-5%[46.1 µM],·,·,·,·,·
COc1ccc(/C=C\c2onc(C)c2S(=O)(=O)N2CCC(C(=O)Nc3ccccc3OC)CC2)cc1,·,-15%[46.1 µM],-28,-27%,·,4%[46.1 µM],·,·,·,·,·
O=C(O)c1ccc(Cl)c(S(=O)(=O)Nc2ccc3[nH]c(=O)[nH]c3c2)c1,?,·,1,-21%,24%,·,21%[38.3 µM],-13%,18µM*,?,16µM*

# Screening results: PubChem BioAssay, National Center for Advancing Translational Sciences (NCATS)
